This passage reports growth results from PubChem BioAssay (NCI).

Several values for one entry are separate records, joined by “and”; a condition that tells them apart may be missing. Identical values can stand only once. Compounds without any hit were thinned out: in the full panel of roughly 83,000, 20% have a hit.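 Note: values are percent growth. 100 is the growth of untreated cells, values between 100 and 0 indicate rising inhibition; between -100 and 0 indicates cell death.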 Unmarked numbers belong to inactive results. Activity calls are given as the source filed them. How the source made its calls: active means growth percent below 10; inactive means the rest.

What all share (assay): NCI-60 one-dose screen, 48 h (100 = growth as untreated, 0 = no growth, -100 = all killed)
Common to all, as to settings: 10 µM unless noted

Assay [1] deals with T-47D breast.
Assay [2] relates to BT-549 breast.
Assay [3] concerns MDA-MB-435 melanoma.
In assay [4] the test system is SW-620 colon.
Assay [5] has as its system MCF7 breast.
The subject of assay [6] is HCT-116 colon.
For assay [7], the system named is HCC-2998 colon.
Assay [8] has as its system KM12 colon.
In assay [9] the test system is MDA-MB-468 breast.

In the case of `COc1ccc(Nc2ncnc3sc4c(c23)CCN(Cc2ccccc2)C4)cc1`, the growth in assay [1] was 27.3%; in assay [2], 38.8%; in assay [3], 82.1%; in assay [4] it was 99.8%; in assay [5], 53.4%; in [6] it was 86.4%. Further, the growth is 105% in assay [7], 82.1% in [8] and 56.6% in assay [9].
Regarding `COc1ccc(/C=C/c2nc3ccccc3n3c(-c4cccc([N+](=O)[O-])c4)nnc23)cc1`, the growth in [1] is -7.62% (active); in assay [2], -87.5% (active); in assay [3] it was -46.5% (active); in [4], -22.3% (active); in assay [5] it was -64.5% (active); in [6] it was -76.2% (active). Also, the growth in [7] was -84.5% (active); in assay [8] it was -67.3% (active); in assay [9] it was -65% (active).
On to `O=C(NN1C(=O)/C(=C/C=C/c2ccc([N+](=O)[O-])o2)SC1=S)c1ccc(O)cc1`, for which the growth in [1] was -53.4% (active); in assay [2], -94% (active); in [3], -91% (active); in assay [4] it was -69.1% (active); in [5], -54.4% (active); in [6], -85.1% (active). Besides, the growth in [7] was -92.6% (active); in assay [8], -95.2% (active); in assay [9] it was -77.3% (active).
Take `O=C(CSc1nc2ccccc2c(=O)[nH]1)Nc1ccccc1C(=O)O`: the growth in assay [1] is 93.9%; in assay [2], 103%; in assay [3] it was 104%; in assay [4], 130%; in [5], 84.5%; in assay [6] it was 107%. The growth in [7] is 125%; in [8], 100%; in assay [9], 92.5%.
Consider `CCCSc1nnc(-c2c(C)nc3sccn23)o1`, for which the growth in assay [1] is 21.2%; in assay [2], 109%; in assay [3], 105%; in assay [4], 104%; in assay [5] it was 23%; in assay [6], 95.7%. Also, the growth in assay [7] was 105%; in [8] it was 96.2%; in assay [9], -22.9% (active).
Regarding `Clc1ccc(Nc2nnc(-c3c[nH]c4ccccc34)o2)cc1`, the growth in assay [1] is 42%; in assay [2], 63.7%; in [3], 25%; in [4] it was 86.1%; in assay [5] it was 38.3%; in assay [6], 79.5%. The growth in assay [7] was 74.5%; in assay [8] it was 36%; in assay [9], -20.5% (active).
As for `N#Cc1ccc(C(=O)CSc2nc3c(c(Nc4ccc(S(N)(=O)=O)cc4)n2)CCC3)cc1`, the growth in assay [1] was 71.7%; in assay [2], 83.3%; in assay [3] it was 86.6%; in [4], 47.8%; in [5], 19.2%; in assay [6], 15.7%. Further, the growth is 15.8% in assay [7], 64.2% in assay [8] and 60.4% in assay [9].
Regarding `Cc1ccc(S(=O)(=O)N(CCn2ccnc2[N+](=O)[O-])CCn2ccnc2[N+](=O)[O-])cc1`, the growth is 100% in [1]; 119% in assay [2]; 98.7% in assay [3]; 100% in assay [4]; 100% in assay [5]; 102% in assay [6]. For the same molecule, the values for the growth in [7], in assay [8] and in assay [9] were 114%, 105% and 96.4%, respectively.
For `Cn1cc(-c2cc3nc(-c4cn(C)c5ncc(Br)cc45)cc(N)n3n2)c2cc(F)ccc21`, the growth was 2.75% (active) in assay [1]; 44.9% in assay [2]; 39.8% in assay [3]; 26.6% in assay [4]; 27% in assay [5]; -44.1% (active) in assay [6]. The values for the growth in assay [7], in assay [8] and in [9] were -14.5% (active), 19.1% and -47.4% (active), respectively.
Turning to `CC1(C)CC(=O)C2=C(C1)OC(N)=C(c1nc3ccccc3[nH]1)C2c1ccc(Cl)cc1` (configuration not stated), the growth in [1] is 72.3% and 117%; in assay [2], 57.5% and 123%; in assay [3], 60.5% and 109%; in assay [4] it was 81% and 104%; in assay [5], 56.4% and 93.7%; in assay [6], 63.4% and 103%. The growth in assay [7] was 76.9% and 111%; in assay [8], 36.7% and 100%; in assay [9], 47.3% and 103%.
Regarding `O=C1c2cccc3c(N4CCN(Cc5ccccc5)CC4)ccc(c23)C(=O)N1c1cccc(-c2nn(-c3ccccc3)cc2-c2nc3ccccc3s2)c1`, the growth is 97.6% in [1]; 114% in assay [2]; 108% in [3]; 101% in [4]; 88.6% in assay [5]; 100% in assay [6]. Moreover, the results for the growth in assay [7], in [8] and in assay [9] were 127%, 108% and 95.7%, respectively.
Consider `COc1cc(-c2ccc3ncnc(N4CCc5ccc(Cl)cc54)c3c2)cnc1Cl`, for which the growth in assay [1] was 8.82% (active); in [2], 5.89% (active); in [3], 32.8%; in assay [4] it was 17.4%; in assay [5] it was 3.58% (active); in [6] it was 8.7% (active). Moreover, the growth in [7] was 28%; in assay [8], 33.2%; in assay [9], -16.8% (active).
On to `O=C(Nc1ccc(Br)cc1)Nc1ccc(-c2ccc3c(c2)NC(=O)/C3=C\c2ccc[nH]2)cc1`, for which the growth in assay [1] was 12.1%; in assay [2], 17.2%; in assay [3] it was 39.7%; in [4], 21%; in assay [5], 8.33% (active); in [6], 35%. Also, the growth in assay [7] is 38.8%; in [8], -22.6% (active); in assay [9], -5% (active).
On to `COc1cc(/C=C/C(=O)c2cnn(-c3cc(=O)[nH]c4ccc(Br)cc34)c2C)cc(OC)c1OC`, for which the growth in assay [1] was -47.3% (active); in [2] it was -44.7% (active); in assay [3], 0.423% (active); in [4], -67.4% (active); in [5] it was -46% (active); in [6], -68.9% (active). The growth in assay [7] is -96.8% (active); in assay [8] it was -42.6% (active); in [9], -80.6% (active).
On to `O=C(NNC(=S)NCCc1ccccc1)c1ccc(OCc2nc3ccc(Cl)cc3[nH]2)cc1`, for which the growth in assay [1] was 39.4%; in assay [2], 61.5%; in assay [3] it was 84.3%; in assay [4] it was 129%; in assay [5] it was 34.2%; in assay [6], 64.3%. Besides, the values for the growth in assay [7], in assay [8] and in assay [9] were 104%, 63% and 61.4%, respectively.
On to `CC1=C(C(=O)OC(C)C)C(c2ccc(O)cc2)NC(=O)N1` (configuration not stated), for which the growth in assay [1] is 101%; in assay [2], 96.1%; in assay [3], 99.9%; in assay [4], 103%; in assay [5] it was 98.6%; in assay [6] it was 97.1%. Moreover, the growth in assay [7] is 111%; in assay [8], 111%; in [9] it was 103%.
With `C[C@H](NC(=O)c1ccc2c(-c3ccc(C(F)(F)F)cc3)cccc2c1)c1ccccn1`, the growth is 18% in [1]; 54.3% in [2]; 56% in assay [3]; 68.1% in [4]; 26% in assay [5]; 35.4% in [6]. In addition, the growth in [7] was 49.9%; in [8], 47.5%; in assay [9], 7.67% (active).
For `Nc1nc2cc(-c3ccc4ncnc(NCc5ccccc5)c4c3)ccc2o1`, the growth is -53.6% (active) in assay [1]; -10.8% (active) in assay [2]; 16.7% in assay [3]; 24.1% in [4]; -25.6% (active) in assay [5]; -20% (active) in assay [6]. In addition, the growth in assay [7] was 40.3%; in [8], 25.4%; in assay [9], -47.5% (active).
In the case of `O=C1CCC(N2C(=O)c3cccc(NCCOCCOCCOCCC(=O)NCCCC(=O)NC(c4ccc5c(c4)OCO5)c4cc(Cl)c5cccnc5c4O)c3C2=O)C(=O)C1` (configuration not stated), the growth is 16% in [1]; 11.3% in [2]; 47.4% in assay [3]; 39% in [4]; 10.9% in assay [5]; 28.3% in [6]. The growth is 30% in assay [7], 13.4% in [8] and -33.9% (active) in assay [9].
As to `O=C(CSc1nnc(-c2ccc(-c3nc4ccccc4[nH]3)cc2)o1)Nc1ccc(Cl)cc1`, the growth was 23.8% in assay [1]; -0.131% (active) in assay [2]; 18.4% in assay [3]; -50.5% (active) in assay [4]; 7.43% (active) in [5]; 7.32% (active) in assay [6]. Moreover, the values for the growth in assay [7], in assay [8] and in [9] were 59.6%, 22.9% and 54.8%, respectively.
On to `O=C(N=Nc1c(O)[nH]c2ccc(Cl)cc12)c1ccc2nc(-c3ccc(Cl)cc3)[nH]c2c1`, for which the growth in assay [1] was -2.02% (active); in [2], 49%; in [3], -32.9% (active); in assay [4], 3.1% (active); in assay [5], 1.03% (active); in assay [6], 9.89% (active). Also, the growth was -34.6% (active) in assay [7], 42.3% in assay [8] and -80.7% (active) in assay [9].
On to `Cc1ccc(C(=O)Nc2cccc(C(=O)NC(=S)Nc3ccc(S(N)(=O)=O)cc3)c2)cc1`, for which the growth is 47.6% in assay [1]; 51.4% in assay [2]; 72.5% in assay [3]; 116% in assay [4]; 57.2% in assay [5]; 71.6% in [6]. In addition, the growth in assay [7] was 95.8%; in assay [8], 76.9%; in assay [9], 58.7%.
Turning to `O=C(N/N=C/c1ccc(B(O)O)s1)c1[nH]c2ccc(Br)cc2c1-c1ccccc1`, the growth in assay [1] was -77% (active); in assay [2], -76.2% (active); in [3] it was -75.1% (active); in assay [4] it was -74% (active); in [5], -67.1% (active); in [6], -62.9% (active). For the same molecule, the results for the growth in assay [7], in assay [8] and in assay [9] were -97.7% (active), -36.5% (active) and -95.9% (active), respectively.
With `O=C(CSc1nnc(-c2ccc(-c3nc4ccc(Cl)cc4[nH]3)cc2)o1)Nc1ccc(Br)cc1`, the growth in assay [1] is 41.4%; in assay [2], -1.46% (active); in assay [3], 28.6%; in [4], 17.9%; in [5], 20.4%; in assay [6], 8.26% (active). For the same molecule, the growth was 76.9% in [7], 18.9% in assay [8] and 50.8% in [9].
Take `Cc1ccc(-c2cc(C(=O)N=Nc3c(O)[nH]c4ccc(F)cc34)c3ccccc3n2)cc1`: the growth was 39.9% in assay [1]; 39.1% in [2]; 61% in assay [3]; 19.4% in assay [4]; 18% in [5]; 21% in assay [6]. Further, the growth in assay [7] was 35.9%; in assay [8], 51.2%; in assay [9] it was 31.1%.
As for `COC(=O)c1cc(C(=O)C(C)(C)C)n2c3ccccc3c3ccccc3c12`, the growth is 47.1% in assay [1]; 111% in [2]; 105% in assay [3]; 101% in [4]; 86.2% in [5]; 88.4% in [6]. Also, the growth in assay [7] is 124%; in assay [8] it was 79.5%; in assay [9], 88.3%.
For `COc1cccc(/C=C/c2nc3ccccc3c(=O)n2CC(=O)Nc2ccccc2)c1`, the growth in assay [1] was 36.7%; in [2], 43.9%; in assay [3], 70.6%; in assay [4] it was 51.1%; in assay [5] it was 41.6%; in assay [6], 35.7%. The values for the growth in assay [7], in assay [8] and in assay [9] were 89.8%, 94.2% and 83.4%, respectively.
Regarding `O=[N+]([O-])c1cccc(-c2nnc3c(/C=C/c4ccc(F)cc4)nc4ccccc4n23)c1`, the growth is 74.3% in assay [1]; 87.5% in assay [2]; 102% in assay [3]; 96.1% in assay [4]; 28.4% in assay [5]; 81.1% in assay [6]. In addition, the growth in assay [7] is 105%; in assay [8], 97.6%; in assay [9], 0.494% (active).
